# Screening data deposited in PubChem by National Center for Advancing Translational Sciences (NCATS).
# Nrf2 ARE act – activators of Nrf2 (ARE) signaling. AREc32 ARE-luciferase reporter (MCF7-derived line), luminescence, 24 h. Potency, µM (highest dose often 46.1 µM), for the others: at the top dose activation, actives largely listed as activators. actives 0.31% (n = 410,000). AID 624171; note: % of control where 0% means no effect; nearly all actives have a fitted effect of over 65% in size
#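 Each well held 1000 AREc32 cells, which were incubated with compound for 24 hr at 37 deg C after overnight attachment, and ARE reporter activity was quantified by firefly luciferase luminescence.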
# S2 tox – reduces viability in counter-screen for ATXN expression inhibitors; Potency, µM (titrated, usually from 56.7 µM), hits mostly cytotoxic; S2 cells (HEK-293 line with an ATXN2-luciferase reporter) viability, CellTiter-Fluor protease fluorescence, 24 h; AID 651635; actives 0.49% (n = 400,000); note: nearly all actives have a fitted effect of over 40% in size
# ATXN2 expr inh – inhibitors of ATXN2 expression. actives 0.72% (n = 360,000). AID 1745845. Potency, µM (titrated, usually from 57 µM), for inactives: at the highest dose activity change, negative = inhibition, most hits filed as inhibitors. HEK-293 ATXN2-luciferase reporter, luminescence, 24 h; note: % is set by controls: 0 for no effect and ±100 for the full control effect; nearly all actives have a fitted effect of over 55% in size
#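 ATXN2-luciferase reporter cells (luciferase flanked by upstream and downstream ATXN2 gene portions) were treated 24 h at 37 °C with compounds at up to 57 uM. SteadyGlo luminescence gave expression; GF-AFC fluorescence gave viability.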
# A549 tox – A549 cytotoxicity, counter-screen for Nrf2 inhibitors; AID 504648; A549 ARE-Fluc cells, CellTiter-Fluor viability, 18-24 h; Potency, µM (top dose mostly 46 µM), without a hit: at the top dose activity change, negative = cytotoxicity, usual class: inhibitors; actives 0.16% (n = 390,000); note: % is set by controls: 0 for no effect and ±100 for the full control effect
#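 A549 ARE-Fluc cells in 5% FBS OPTI-MEM, 5000 cells/well, rested 2 h then exposed to compounds in concentration-response for 18-24 h at 37 °C. Viability by CellTiter-Fluor fluorescence (Ex 405/Em 525) after 30 min; luciferase luminescence (BugLite, 15 min, RT) read afterwards.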
# Nrf2 inh – blocks Nrf2 signaling. A549 ARE-Fluc reporter, luciferase luminescence, 18-24 h. Potency, µM (series often up to 46 µM), for the others: at the highest dose activity change, negative = inhibition, most hits filed as inhibitors. actives 2.1% (n = 360,000); note: % is set by controls: 0 for no effect and ±100 for the full control effect; nearly all actives have a fitted effect of over 60% in size
#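 Concentration-response testing used A549 ARE_Fluc cells at 5000 cells/well. Following an 18-24 h compound incubation, viability was read by fluorescence (Ex 405/Em 525) and luciferase output by luminescence.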
# * = called active by the depositor; i = inactive; u = inconclusive; x = not tested or not shown; [ ] = dose if it differs, or a comment. The list is not random: actives were taken first. Their share in the collection is about 2.9%. Calls come from the whole dose curve; as a rule, active = well fitted curve in the direction sought with a large enough effect; inconclusive = small, poorly fitted or top-dose-only effect, or another doubt; inactive = no such curve, though single readings can be large; an effect the other way counts as inactive or inconclusive. Potency is the fitted concentration of half-maximal effect.
SMILES,Nrf2 ARE act,S2 tox,ATXN2 expr inh,A549 tox,Nrf2 inh
CNC(=O)c1cc(Oc2ccc(NC(=O)Nc3ccc(Cl)c(C(F)(F)F)c3)c(F)c2)ccn1,x,x,19µM*,x,x
CCOc1ccc(Cl)cc1-c1cc(C(=O)Nc2ccc(F)cc2)[nH]n1,0%,u,u,x,x
CN(Cc1ccc(OC(F)F)cc1)C(=O)/C=C/c1ccc(S(=O)(=O)N2CCOCC2)cc1,2%,i,-31%,0%,23µM*
CCOc1cc(Cl)c(S(=O)(=O)NCc2cccnc2)cc1Cl,-1%,i,-14%,-9%,u
O=C(COc1ccc(Cl)cc1)Nc1cccc(S(=O)(=O)NC2=NCCCCC2)c1,0%,u,0%,-18%,26µM*
COc1cc(/C=N/Nc2ccccc2[N+](=O)[O-])cc(OC)c1O,10µM*,u,-9%,-19%,-20%
COC(=O)c1n[nH]nc1-c1ccccc1,0%,u,2%,1%,-11%
O=[N+]([O-])c1ccccc1S(=O)(=O)Oc1ccc(C(=S)N2CCOCC2)cc1,u,i,10%,2%,22%
C=CCn1c(Cc2c[nH]c3ccccc23)nnc1SCC(=O)NCc1ccccc1,0%,x,x,-12%,2%
CCn1c(COc2ccccc2C)nnc1SCC(=O)N1CCN(c2ccccc2)CC1,1%,u,14µM*,-2%,u
Cn1c(-c2ccccc2)c(CCO)c2ccccc21,1%,i,-1%,6%,6%
COC(=O)c1ccc2nc(-c3ccco3)c(Cc3cccc(Cl)c3)n2c1,5.6µM*,i,-1%,x,x
Cc1csc(NC(=O)c2cc(-c3ccco3)nc3ccccc23)n1,4µM*,i,-12%,3%,10%
Cc1c(CCC(=O)O)c(=O)oc2cc(OCc3ccccc3Br)ccc12,-2%,i,x,-6%,21µM*
COCCCNC(=O)Cn1c(=O)n(-c2ccc(Cl)cc2)c(=O)c2c3c(sc21)CCCCC3,-1%,i,11%,-3%,3%
CC(C)(C)OC(=O)N1CCC(c2nnc(SCc3ccccc3F)o2)CC1,0%,i,-16%,u,21µM*
CC(C)(C)C(CO)NC(=O)c1ccc[nH]1 (stereo unspecified),0%,i,7%,-4%,-4%
O=c1c2ccccc2ncn1CCCSc1ccccc1,4%,i,8%,u,23µM*
OC(c1ccc(F)c(F)c1)c1nc(-c2cncnc2)cs1 (stereo unspecified),1%,i,7%,x,x
O=C(NCCc1cscn1)C1CCC(=O)N(Cc2ccc(Cl)cc2)C1 (stereo unspecified),0%,i,2%,1%,6%
CC(C)NC(=O)C1(C)CCN1C(=O)c1cccc(F)c1 (stereo unspecified),-1%,i,12%,x,x
CCc1noc(C)c1C(=O)OCC(=O)NCc1ccc(Cl)cc1,0%,i,-8%,12%,-4%
CCN(CC)C(=O)C1=C(C)N(Cc2ccc(F)cc2)C(=O)C(CC(=O)NCCCCc2ccccc2)C1 (stereo unspecified),-1%,u,-23%,x,x
COc1ccc(NC(=O)/C(Cl)=C(/Cl)S(=O)(=O)Cc2ccc(C)cc2)cn1,u,8.9µM*,7.1µM*,u,x
C=C1C(=O)C23CCC4C(C)(C(=O)OC)CCCC4(C)C2CCC1(O)C3 (stereo unspecified),-2%,5.3µM*,u,u,u
SMILES,Nrf2 ARE act,S2 tox,ATXN2 expr inh,A549 tox,Nrf2 inh
Cc1ccc2c(c1)c1ccc3c(c1n2C)C(=O)C=CC3=O,10%,10µM*,10µM*,u,-27%
O=C(Cn1cnc2ccccc21)N/N=C/C(Br)=C/c1ccccc1,7.1µM*,u,u,-5%,-21%
CCOC(=O)c1cnn2c(C(F)(F)F)cc(-c3cn(C)nc3C)nc12,0%,u,7%,-15%,-20%
COc1cc2nccc(Oc3ccc(NC(=O)C4(C(=O)Nc5ccc(F)cc5)CC4)cc3)c2cc1OC,x,x,19µM*,x,x
CCCCCCCOC(=O)C[N+](C)(C)CCOC1CC2CCC1(C)C2(C)C (stereo unspecified),-4%,u,35µM*,1%,-11%
CCCc1c(-c2ccc(Cl)cc2)ncn1CCc1ccccc1OC,-2%,35µM*,u,x,x
COC(=O)c1sccc1NC(=O)c1cccc(OC)c1,6.3µM*,i,3%,3%,14%
COC(=O)[C@]1(C)N[C@H](CN(C)S(=O)(=O)c2ccc(OC)cc2)[C@@H]2C(=O)N(C)C(=O)[C@@H]21,0%,i,-8%,-5%,4%
CC1CC(C)CN(S(=O)(=O)N2CCCC(C(=O)NCCCN3CCOCC3)C2)C1 (stereo unspecified),-1%,i,4%,1%,4%
COC(=O)C1=C(C)NC2=C(C(=O)CC(C)(C)C2)C1c1cn(Cc2ccc(Br)cc2)nc1-c1ccccc1 (stereo unspecified),-1%,i,-9%,-22%,13µM*
CC(C)c1ccc(C(C)NC(=S)NC2CCCCC2)cc1 (stereo unspecified),0%,i,-38%,9%,18µM*
Cc1ccc(/C=C2\SC(=S)N(CCCC(=O)NC3CCCC3)C2=O)cc1,-3%,i,13µM*,8%,10µM*
C/C(=N\Nc1cc(C(F)(F)F)ccc1Cl)c1ccccc1O,11µM*,i,-4%,14%,3%
c1ccc(-c2nnsc2-c2ccccc2)cc1,0%,i,15%,-1%,-9%
O=C(N/N=C/C(Cl)=C\c1ccccc1)c1cnccn1,16µM*,i,6%,8%,u
CCOC(=O)C1=C(CN(CC)Cc2ccccc2)NC(=O)NC1c1ccc(OC(C)C)cc1 (stereo unspecified),0%,u,u,u,18µM*
CN1CCN(S(=O)(=O)c2cccs2)CC1,0%,i,40%,0%,-5%
COc1cc(CN2CCCCCC2)cc(OC)c1OC,0%,i,-22%,2%,7%
CN(Cc1ccccc1)c1ccc(C(CC(N)=O)NC(=O)Cc2ccc(Br)cc2)cc1[N+](=O)[O-] (stereo unspecified),-1%,x,u,0%,-13%
CN(C)CCn1c2ccccc2c2nc3ccc([N+](=O)[O-])cc3cc21,u,i,3.2µM*,u,u
COc1ccc(O)c(/C=N/NC(=O)c2cccc(N3CCCC3=O)c2)c1,-1%,i,u,2%,4%
Cc1ccc(-n2c(O)c(/C=N/Nc3ccc(S(=O)(=O)N4CCOCC4)cc3[N+](=O)[O-])c3ccccc3c2=O)c(C)c1,14%,u,u,u,18µM*
Cc1cc2[nH]c3c4ccccc4nc(C)c3c2cc1C,-6%,x,u,u,u
O=C(COc1ccc(NC(=O)c2cccs2)cc1)c1ccc(F)cc1,3%,i,-15%,-18%,16µM*
